Assay outcomes deposited in PubChem by National Center for Advancing Translational Sciences (NCATS).
Compounds with a hit are over-represented: about 7.2% of the library has one in this group of screens.
Sm TGR inh: inhibitors of Schistosoma mansoni thioredoxin glutathione reductase; Q962Y6; purified TGR, DTNB reduction, TNB absorbance 405 nm; Potency, µM (titrated, usually from 114 µM), for inactives: at the top dose activity change, negative = inhibition, actives largely listed as inhibitors; actives 3% (n = 360,000); AID 485364; also: nearly all actives have a fitted effect of over 60% in size
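First, TGR (20 nM dispensed) and NADPH were mixed with compound. Second, a 15 min room-temperature incubation followed. Third, further NADPH and then DTNB were added to start the reaction. Finally, TNB absorbance was monitored kinetically.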
RE007 growth inh: less growth of the S. pombe RE007 Vpr strain; S. pombe RE007 Vpr strain, BacTiter-Glo ATP luminescence, 24 h; Potency, µM (series often up to 92.2 µM), without a hit: at the top dose activity change, negative = less growth, hits mostly inhibitors; actives 0.21% (n = 360,000); AID 651644; active = well fitted falling curve with a large enough effect; inconclusive = small, poorly fitted or top-dose-only effect; inactive = no such curve, though single readings can be large or run the other way; also: nearly all actives have a fitted effect of over 50% in size
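Fission yeast RE007 carrying one integrated HIV-1 vpr copy, seeded at OD 0.01 in PMG+AL medium with 23 nL pinned compound. Grown 24 h at 30 degrees; viability read by BacTiter-Glo luminescence after 5 min.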
LASV entry inh: blocks Lassa virus binding to or entry into cells. Lassa virus pseudotype entry inhibition, cell reporter. Potency, µM (highest dose often 37.9 µM), for the others: at the top dose activity change, negative = inhibition, usual class: inhibitors. actives 1.2% (n = 300,000). AID 540256; calls by dose curve; tested in HEK293 cells; also: nearly all actives have a fitted effect of over 50% in size
HCV inhibitor: HCV inhibition; Potency, µM (titrated, usually from 41.8 µM), for inactives: at the top dose activity change, negative = inhibition, hits mostly inhibitors; AID 651820; Huh7.5.1 HCVcc-Cre infection, luciferase reporter, 44 h; actives 3.4% (n = 340,000)
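Infectious HCVcc-Cre (~0.5 moi) was added to cells just after compound, with cells seeded 4 h earlier at 1,000 per well. Luciferase activity after 44 h culture reported infection; substrate was incubated 15 min at room temperature before reading.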
MARV entry inh: inhibitors of Marburg virus binding or cell entry; Marburg virus pseudotyped entry inhibition, cell reporter; Potency, µM (titrated, usually from 37.8 µM), for inactives: at the top dose activity change, negative = inhibition, usual class: inhibitors; actives 1.8% (n = 300,000); calls by dose curve; tested in HEK293 cells
FMDV antiviral: foot and mouth disease virus antiviral activity; actives 1.2% (n = 410,000); Potency, µM (doses to about 57.9 µM), for inactives: top-dose activity change, negative = inhibition, actives largely listed as inhibitors; AID 1159524; FMDV antiviral cell-based qHTS; calls by dose curve; tested in HEK293T cells; also: read-out not given here; nearly all actives have a fitted effect of over 45% in size
* = called active by the depositor; ? = inconclusive; · = no result shown; [ ] = remark or other dose. Unless noted, calls follow the shape of the dose curve; as a rule, active = well fitted curve in the direction sought with a large enough effect; inconclusive = small, poorly fitted or top-dose-only effect, or another doubt; inactive = no such curve, though single readings can be large; an effect the other way counts as inactive or inconclusive. % is scaled to controls: 0 for no effect and ±100 for the full control effect; potency is read from the fitted curve at half-maximal effect.

SMILES	Sm TGR inh	RE007 growth inh	LASV entry inh	HCV inhibitor	MARV entry inh	FMDV antiviral
COc1ccc(-c2c(C)nn3c(N)c(-c4ccccc4)cnc23)cc1OC	40µM*	-12%	·	13µM*	·	14%
Cc1ccc(-c2cc3ccccc3nc2N2CCOCC2)cc1	-2%	2%	19%[46.1 µM]	10µM*	19%[46.1 µM]	-19%
O=C(O)c1ccc(N/N=C/c2ccc3c(c2)OCO3)cc1	0%	?	?	-3%	?	25µM*
Clc1ccc2c(NCc3ccccn3)ccnc2c1	8%	-14%	·	?	·	?
O=C1CCCc2nc(N3CCN(C(c4ccccc4)c4ccccc4)CC3)ncc21	?	-15%	?	-22%	?	22µM*
CC1(c2ccc(Cl)cc2)CC(C)(C)N(C(=O)c2cccc(F)c2)c2ccccc21 (stereo unspecified)	7%	·	-14%[46.1 µM]	·	·	-6%
CCN(CCNCC(O)COc1ccccc1C(C)C)c1cccc(C)c1 (stereo unspecified)	9%	2%	-16%	13µM*	?	-27%
CCOc1ccc2c(c1)C(=NNC(=O)c1ccncc1)c1cc(OCC)ccc1-2	-8%	0%	6.3µM*	-4%	3.2µM*	-24%
O=C(Nc1ccc(C(=O)N2CCN(c3ccccn3)CC2)cc1)c1ccc(Br)o1	45µM*	-1%	·	2%	·	-24%
Cc1nn(Cc2ccc(Cl)cc2Cl)c(C)c1NC(=O)CCl	40µM*	16%	?	13µM*	?	22µM*
COc1cc(C(=O)Nc2nc(-c3ccc(F)cc3)cs2)ccc1OCC(=O)N1CCOCC1	4%	1%	?	?	?	-63%
Cc1cccc(-c2oc3ccccc3c2C#CCCCCO)c1	?	6%	·	?	·	-10%
CCN(CC)C(NC(=O)Cc1ccccc1)C(Cl)(Cl)Cl (stereo unspecified)	18µM*	-3%	4%	?	?	8%
COc1ccc(CNCC(O)COc2ccc(C(C)(C)c3ccccc3)cc2)cc1 (stereo unspecified)	-5%	63%	?	5%	?	-27%
Cc1cc(S(=O)(=O)N2CCCC(N(C)CCc3ccccn3)C2)c(C)cc1Cl (stereo unspecified)	45µM*	-12%	·	?	·	?
COc1cccc(OC)c1Nc1nc(C)nc2c1nnn2Cc1ccccc1Cl	0%	0%	2%	-1%	0%[46.1 µM]	-14%
CCOC(=O)c1ccc(-n2c(CN3CCN(CCO)CC3)nc3ccc([N+](=O)[O-])cc3c2=O)cc1	35µM*	8%	·	-24%	·	-12%
Cc1ccc(-c2nnc(Cc3ccc(Cl)cc3)o2)cc1	0%	-18%	·	-20%	·	56%
COc1ccc(C)cc1S(=O)(=O)NCCC1=CCCCC1	22%	-18%	2%	35µM*	20%	64%
CCc1ccccc1NC(=O)Nc1ccc2snnc2c1	8%	·	?	·	9%[46.1 µM]	-1%
CC(C)C(=O)OC1=CN(Cc2ccccc2)S(=O)(=O)c2ccccc21	5%	·	-1%[46.1 µM]	·	1%[46.1 µM]	9%
CCOC(=O)c1sc2nc(-c3cccnc3)ccc2c1N	-3%	-3%	6.3µM*	-4%	?	-30%
O=C(CSc1nc2c([nH]c3ccccc32)c(=O)n1-c1ccccc1)N1CCCCCC1	5%	·	17%[46.1 µM]	·	·	8%
CC12CCC3C(CCC4CC(O)CCC43C)C1CC=C2c1ccccc1 (stereo unspecified)	·	·	·	·	·	-12%
Cc1nc(NC(=O)C2CC2)sc1C(=O)Nc1cccc(Cl)c1	5%	-7%	?	-14%	-14%[46.1 µM]	-19%
SMILES	Sm TGR inh	RE007 growth inh	LASV entry inh	HCV inhibitor	MARV entry inh	FMDV antiviral
NC(=O)c1cc[n+](CC2=C(C(=O)O)N3C(=O)[C@@H](NC(=O)[C@@H](c4ccccc4)S(=O)(=O)[O-])[C@H]3SC2)cc1	·	·	?	·	-11%	·
CCCn1c(=N)n(CC(O)COc2ccc(C)cc2)c2ccccc21 (stereo unspecified)	20%	-7%	?	?	?	?
O=c1c2cc3c(cc2[nH]c(=S)n1C1CCN(Cc2ccccc2)CC1)OCO3	27%	-1%	21%[46.1 µM]	13µM*	?	-2%
O=C(CCCCCn1c(SCc2ccncc2)nc2ccccc2c1=O)NCc1ccco1	45µM*	7%	-2%	10µM*	?	0%
Cc1ccccc1CS(=O)(=O)c1ccc(C(=O)N2CCOCC2)cc1[N+](=O)[O-]	?	-1%	·	?	·	?
O=S(=O)(c1ccc(Cl)cc1)N1CCC(N2CCOCC2)CC1	11%	4%	?	-17%	20%	-23%
CCCCn1cc(C(=O)c2cc(Br)ccc2O)cc(C#N)c1=O	-23%	-13%	?	11µM*	?	?
Cc1nn(Cc2ccccc2)c(C)c1C(=O)NCC(c1cccs1)N1CCOCC1 (stereo unspecified)	-1%	6%	-2%	-11%	24%	-3%
COc1cc(C(=O)Nc2cccc(S(=O)(=O)N3CCCC3)c2)cc(OC)c1C	9%	24%	·	?	·	?
CC(=O)Nc1cccc(C(=O)/C=C/c2ccc(Br)cc2)c1	-18%	?	?	?	15µM*	25µM*
COC(=O)c1c(C)nn(-c2ccc(OC(F)(F)F)cc2)c1-c1snnc1C	19%	6%	?	-11%	?	35µM*
COc1ccc(C(=O)n2nc(-c3ccco3)nc2NCc2cccs2)cc1	11µM*	·	12%[46.1 µM]	·	8%[46.1 µM]	28%
COc1cccc(CN2C(=O)C(C)N(C(=O)c3c(F)cccc3F)c3ccccc32)c1 (stereo unspecified)	-24%	-10%	·	10µM*	·	28µM*
CCN(CC)c1cc2c(cc1F)c(=O)c(S(=O)(=O)c1ccc(OC)cc1)cn2CC	-14%	·	-9%[46.1 µM]	·	·	-1%
COc1ccc(-c2c3c(=O)n(C)c(=O)n(C)c3cn2-c2cc(OC)ccc2OC)cc1	5%	-15%	?	?	13µM*	0%
Cc1cc(C)nc(-c2cccc3c2OC(CNC(=O)C2CCOC2)C3)n1 (stereo unspecified)	·	·	·	·	·	-15%
c1ccc(-c2ccc3c(c2)c2c4n3CCN=C4CCC2)cc1	?	-24%	-5%	?	26µM*	0%
O=C(CCN1C(=O)C2CC=CCC2C1=O)N1CCN(C2=NCCCC2)CC1 (stereo unspecified)	·	·	·	·	21%	·
CCOc1ccc(CNC(=O)CCS(=O)(=O)c2cc3c4c(c2)CCN4C(=O)CC3)cc1OC	1%	·	26%[46.1 µM]	·	·	16%
O=C(COC(=O)/C=C/c1cccc([N+](=O)[O-])c1)NCCCN1CCCC1=O	-3%	-2%	?	-18%	1%[46.1 µM]	2%
